Several values for one entry are separate records, joined by “and”; a condition that tells them apart may be missing. Equal values may be shown once. This is part of a sample that, as a whole, favours compounds with a hit. Of some 79,000 tested, about 15% had one in any assay. Some structures have more than one record in an assay (separate samples or runs), and their calls can disagree. Activity calls are given as the source filed them. Cut-off read from the data, not from the text of the source: active = growth inhibition above about 70%; inactive = the rest.
Legend:
[1] = NCI Yeast Anticancer Drug Screen. Data for the wt1 strain (AID 149);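 note: 0% = growth of vehicle-treated wt1 cultures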; settings: S. cerevisiae wt1 strain (SPY 50644) growth inhibition, stronger effect = higher value
Procedure, shortened: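 Yeast wt1 strain exposed to compounds; growth inhibition measured relative to vehicle-treated controls.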

[2] = NCI Yeast Anticancer Drug Screen. Data for the rad50EPP+ strain (AID 151);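 note: 0% = growth of vehicle-treated control cultures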; settings: S. cerevisiae rad50 mutant strain, stronger effect = higher value
Procedure, shortened: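 One strain with a rad50 alteration (rad50EPP+) was compound-treated, its growth then compared to that of vehicle controls.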

[3] = NCI Yeast Anticancer Drug Screen. Data for the rad50 strain (AID 155);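 note: 0% = growth of vehicle-only cultures of the same strain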; settings: S. cerevisiae rad50 strain growth inhibition, stronger effect = higher value
Procedure, shortened: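 Yeast carrying a defined DNA repair defect were exposed to test compounds, and growth was compared with vehicle-treated controls to give percent inhibition.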

[4] = NCI Yeast Anticancer Drug Screen. Data for the mec2-1 strain (AID 157); settings: S. cerevisiae mec2-1 strain, stronger effect = higher value
Procedure, shortened: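 Test agents were screened against the mec2-1 yeast strain, with defined DNA repair or cell cycle alteration. Growth was scored as inhibition against vehicle-only controls.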

[5] = NCI Yeast Anticancer Drug Screen. Data for the rad14 strain (AID 159);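 note: 0% = growth of vehicle-treated control cultures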; settings: S. cerevisiae rad14 strain growth inhibition, stronger effect = higher value
Procedure, shortened: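 Yeast cells carrying a defined DNA-repair defect were exposed to compounds, and growth inhibition was calculated relative to vehicle-treated control cultures.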

[6] = NCI Yeast Anticancer Drug Screen. Data for the sgs1 mgt1 strain (AID 161);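 note: 0% = growth of cultures given vehicle only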; settings: S. cerevisiae sgs1 mgt1 strain, stronger effect = higher value
Procedure, shortened: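 Inhibition of yeast growth, normalised to vehicle-treated controls, is reported for a strain bearing genetic alterations in DNA damage repair.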

[7] = NCI Yeast Anticancer Drug Screen. Data for the CLN2oe strain (AID 163);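 note: 0% = growth of vehicle-only control cultures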; settings: S. cerevisiae CLN2oe strain, stronger effect = higher value
Procedure, shortened: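 Here, growth inhibition in a cell-cycle-altered yeast strain after compound exposure was quantified against vehicle control growth.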

[8] = NCI Yeast Anticancer Drug Screen. Data for the cln2 rad14 strain (AID 165);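 note: 0% = growth equal to vehicle treated cultures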; settings: S. cerevisiae cln2 rad14 strain, stronger effect = higher value
Procedure, shortened: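 Growth of compound-exposed yeast (cln2 rad14 genotype) measured and expressed as inhibition relative to vehicle.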

[9] = NCI Yeast Anticancer Drug Screen. Data for the bub3 strain (AID 167); settings: S. cerevisiae bub3 mutant strain, stronger effect = higher value
Procedure, shortened: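 Compounds were applied to a genetically altered yeast strain carrying a cell-cycle control defect. Growth inhibition was scored against vehicle-treated controls.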

[10] = NCI Yeast Anticancer Drug Screen. Data for the wt2 strain (AID 169);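 note: 0% = growth of vehicle-treated yeast cultures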; settings: S. cerevisiae wt2 strain growth inhibition, stronger effect = higher value
Procedure, shortened: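 Genetically defined yeast strains from a DNA-repair/cell-cycle panel were used. Compound-exposed yeast growth was measured, and the inhibition was calculated relative to vehicle treatment.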

[11] = NCI Yeast Anticancer Drug Screen. Data for the mlh1 strain (AID 171);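 note: 0% = growth of vehicle-treated control cultures of the same strain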; settings: S. cerevisiae mlh1 strain growth inhibition, stronger effect = higher value
Procedure, shortened: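 Here the genetically defined yeast mutant is grown with each compound, and the extent to which its growth falls below that of vehicle-exposed cells is reported.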

[12] = NCI Yeast Anticancer Drug Screen. Data for the sgs1 strain (AID 173);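 note: 0% = growth of vehicle-only control cultures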; settings: S. cerevisiae sgs1 mutant, stronger effect = higher value
Procedure, shortened: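 Relative growth inhibition, referenced to vehicle, was determined in a yeast strain with a defined alteration affecting DNA damage repair or cell cycle control after compound exposure.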

[13] = NCI Yeast Anticancer Drug Screen. Data for the mlh1 rad18 strain (AID 175); settings: S. cerevisiae mlh1 rad18 strain growth inhibition, stronger effect = higher value
Procedure, shortened: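 In this whole-cell yeast screen, a strain with altered DNA damage repair is challenged with compound, and its growth is measured against matched vehicle-treated controls.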

[14] = NCI Yeast Anticancer Drug Screen. Data for the rad18 strain (AID 177); settings: S. cerevisiae rad18 mutant growth inhibition, stronger effect = higher value
Procedure, shortened: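 Screen uses a yeast strain with a defined lesion in DNA damage repair; compound effect is read as loss of growth compared to untreated vehicle cultures.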

[15] = NCI Yeast Anticancer Drug Screen. Data for the mgt1 strain (AID 153); settings: S. cerevisiae mgt1 mutant growth inhibition, stronger effect = higher value
Procedure, shortened: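 After exposure of the mgt1 yeast mutant to compound, growth was measured and reported as inhibition compared with vehicle controls.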

[16] = at 5.0 µM (retest, dose inferred, filed as 0.5)
[17] = at 50.0 µM (retest, dose inferred, filed as 5.0)

Measured: growth inhibition

COc1ccc2[nH]c3c(C)c4cc[n+](C)cc4c(C)c3c2c1
inactive: [1]; at 1.2 µM 18% and 15% | [1]; at 3.7 µM 45% and 16% | [1]; at 11.0 µM 45% and 26% | [1]; at 33.0 µM 43% and 41% | [1]; at 100.0 µM 43% and 63% | [2]; at 1.2 µM 39% and 24% | [2]; at 3.7 µM 64% and 62% | [3]; at 1.2 µM 22% and 7% | [3]; at 3.7 µM 35% and 34% | [3]; [16] 29% and 31% | [3]; at 11.0 µM 60% | [3]; at 50.0 µM 31.6% and 64.8% | [4]; at 1.2 µM 15% and 23% | [4]; at 3.7 µM 45% and 18% | [4]; [16] 9% and 3% | [4]; at 11.0 µM 53% and 27% | [4]; at 33.0 µM 44% and 36% | [4]; [17] 44% and 16% | [4]; at 50.0 µM 21.2% and 56.6% | [4]; at 100.0 µM 53% and 61% | [5]; at 1.2 µM 0% and 6% | [5]; at 3.7 µM 17% and 15% | [5]; at 11.0 µM 25% | [5]; at 33.0 µM 27% and 40% | [5]; at 100.0 µM 36% and 61% | [6]; [16] 18% and 28% | [6]; [17] 41% and 52% | [6]; at 50.0 µM 45.8% and 36.4% | [7]; at 1.2 µM 45% and -9% | [7]; at 3.7 µM 45% and 0% | [7]; at 11.0 µM 55% and -5% | [7]; at 33.0 µM 50% and 20% | [7]; at 100.0 µM 40% and 66% | [8]; [16] 2% and 24% | [8]; [17] 25% and 30% | [8]; at 50.0 µM 39.2% and 23.3% | [9]; at 1.2 µM 18% and 8% | [9]; at 3.7 µM 30% and 22% | [9]; [16] 19% and 2% | [9]; at 11.0 µM 28% and 23% | [9]; at 33.0 µM 33% and 32% | [9]; [17] 50% and 20% | [9]; at 50.0 µM 22.9% and 34.1% | [10]; at 1.2 µM -13% and -31% | [10]; at 3.7 µM -14% and -11% | [10]; at 11.0 µM -15% and -11% | [10]; at 33.0 µM -13% and 14% | [11]; at 1.2 µM 34% and 19% | [11]; at 3.7 µM 34% and 35% | [11]; at 11.0 µM 41% | [11]; at 33.0 µM 56% | [12]; at 1.2 µM 18% and 25% | [12]; at 3.7 µM 32% and 39% | [12]; at 11.0 µM 51% and 42% | [12]; at 33.0 µM 42% and 52% | [13]; [16] 23% and 19% | [13]; [17] 52% and 32% | [13]; at 50.0 µM 56.5% | [14]; at 1.2 µM 23% and 27% | [14]; at 3.7 µM 40% and 35% | [14]; at 11.0 µM 38% | [14]; at 33.0 µM 45% and 44%
active: [2]; at 11.0 µM 70% and 73% | [2]; at 33.0 µM 73% and 82% | [2]; at 100.0 µM 87% and 89% | [3]; at 33.0 µM 78% and 88% | [3]; [17] 85% and 82% | [3]; at 100.0 µM 92% and 94%
11% (inactive) and 73% (active): [10]; at 100.0 µM
50% (inactive) and 82% (active): [12]; at 100.0 µM
41% (inactive) and 82% (active): [14]; at 100.0 µM
30% (inactive) and 79% (active): [9]; at 100.0 µM
46% (inactive) and 77% (active): [11]; at 100.0 µM

Cc1ccc2c(/C=C/c3ccc(N(C)C)cc3)ccnc2c1C
active: [3]; at 50.0 µM 71.4% | [4]; at 50.0 µM 84.8% | [5]; at 100.0 µM 77% | [6]; [17] 87% | [6]; at 50.0 µM 86.5% | [7]; at 100.0 µM 71% | [9]; [17] 81% | [9]; at 50.0 µM 79.5% | [9]; at 100.0 µM 84% | [10]; at 100.0 µM 86% | [11]; at 100.0 µM 87% | [13]; at 50.0 µM 81.8%
inactive: [1]; at 1.2 µM -44% | [1]; at 3.7 µM -45% | [1]; at 11.0 µM -44% | [1]; at 33.0 µM -39% | [1]; at 100.0 µM 59% | [2]; at 1.2 µM -22% | [2]; at 3.7 µM -30% | [2]; at 11.0 µM -15% | [2]; at 33.0 µM 22% | [2]; at 100.0 µM 41% | [3]; at 1.2 µM -15% | [3]; at 3.7 µM -41% | [3]; [16] 9% | [3]; at 11.0 µM -20% | [3]; at 33.0 µM 14% | [3]; [17] 35% | [3]; at 100.0 µM 67% | [4]; at 1.2 µM -27% | [4]; at 3.7 µM -33% | [4]; [16] -7% | [4]; at 11.0 µM -42% | [4]; at 33.0 µM -16% | [4]; [17] 21% | [4]; at 100.0 µM 58% | [5]; at 1.2 µM -25% | [5]; at 3.7 µM -11% | [5]; at 11.0 µM -11% | [5]; at 33.0 µM -6% | [6]; [16] 33% | [7]; at 1.2 µM 26% | [7]; at 3.7 µM 34% | [7]; at 11.0 µM 26% | [7]; at 33.0 µM 39% | [8]; [16] 22% | [8]; [17] 61% | [8]; at 50.0 µM 29.9% | [9]; at 1.2 µM -8% | [9]; at 3.7 µM 7% | [9]; [16] 43% | [9]; at 11.0 µM 28% | [9]; at 33.0 µM 58% | [10]; at 1.2 µM -12% | [10]; at 3.7 µM -45% | [10]; at 11.0 µM -4% | [10]; at 33.0 µM 63% | [11]; at 1.2 µM -13% | [11]; at 3.7 µM -28% | [11]; at 11.0 µM -19% | [11]; at 33.0 µM 54% | [13]; [16] 1% | [13]; [17] 14% | [14]; at 1.2 µM 1% | [14]; at 3.7 µM -9% | [14]; at 11.0 µM -12% | [14]; at 33.0 µM 29% | [14]; at 100.0 µM 65%

OC1C#CCSCC#C/C=C\1 (stereo unspecified)
inactive: [1]; at 1.2 µM 9% | [1]; at 3.7 µM 3% | [1]; at 11.0 µM 14% | [1]; at 33.0 µM 55% | [15]; at 1.2 µM 9% | [15]; at 3.7 µM 2% | [15]; at 11.0 µM 14% | [15]; at 33.0 µM 43% | [3]; at 1.2 µM -24% | [3]; at 3.7 µM -17% | [3]; [16] 53% | [3]; at 11.0 µM 34% | [3]; at 33.0 µM 65% | [4]; at 1.2 µM 1% | [4]; at 3.7 µM 18% | [4]; [16] 62% | [4]; at 11.0 µM 14% | [4]; at 33.0 µM 54% | [5]; at 1.2 µM 4% | [5]; at 3.7 µM 6% | [5]; at 11.0 µM 12% | [5]; at 33.0 µM 51% | [6]; [16] -4% | [7]; at 1.2 µM -22% | [7]; at 3.7 µM 3% | [7]; at 11.0 µM -15% | [7]; at 33.0 µM -3% | [8]; [16] 60% | [8]; at 50.0 µM 52% | [10]; at 1.2 µM -21% | [10]; at 3.7 µM -17% | [10]; at 11.0 µM 6% | [10]; at 33.0 µM -9% | [11]; at 1.2 µM -1% | [11]; at 3.7 µM 4% | [11]; at 11.0 µM 15% | [11]; at 33.0 µM 46% | [12]; at 1.2 µM 20% | [12]; at 3.7 µM 11% | [12]; at 11.0 µM 27% | [12]; at 33.0 µM 67% | [13]; [16] 62% | [14]; at 1.2 µM -27% | [14]; at 3.7 µM -21% | [14]; at 11.0 µM 4% | [14]; at 33.0 µM 49%
active: [1]; at 100.0 µM 97% | [15]; at 100.0 µM 95% | [3]; [17] 100% | [3]; at 50.0 µM 81.3% | [3]; at 100.0 µM 97% | [4]; [17] 100% | [4]; at 50.0 µM 78.4% | [4]; at 100.0 µM 97% | [5]; at 100.0 µM 98% | [6]; [17] 96% | [6]; at 50.0 µM 70.4% | [7]; at 100.0 µM 77% | [8]; [17] 93% | [10]; at 100.0 µM 95% | [11]; at 100.0 µM 96% | [12]; at 100.0 µM 97% | [13]; [17] 100% | [13]; at 50.0 µM 79.2% | [14]; at 100.0 µM 92%
